Reference: PubChem BioAssay (NCATS)
Inconclusive results are not listed. Activity calls are given as the source filed them. The call rests on the fitted dose curve; in most records, active means well fitted curve in the direction sought with a large enough effect; inconclusive means small, poorly fitted or top-dose-only effect, or another doubt; inactive means no such curve, though single readings can be large; an effect the other way counts as inactive or inconclusive.

How the values were obtained:
[1] = biological target: Glutathione peroxidase 1 (Homo sapiens) (UniProt P07203); assay: Primary qHTS Assay for Inhibitors of Recombinant Selenoprotein Glutathione Peroxidase 1 (GPX1) (AID 1845191); further: nearly all actives have a fitted effect of over 65% in size
Sequence of Glutathione peroxidase 1 (Homo sapiens) (P07203 whole entry, looked up): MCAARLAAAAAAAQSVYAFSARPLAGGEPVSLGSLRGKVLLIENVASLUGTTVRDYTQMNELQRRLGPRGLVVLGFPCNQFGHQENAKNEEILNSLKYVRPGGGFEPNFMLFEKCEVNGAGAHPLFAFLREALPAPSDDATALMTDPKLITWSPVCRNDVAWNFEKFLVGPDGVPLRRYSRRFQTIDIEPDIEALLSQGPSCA
Summary of the method: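 Recombinant GPX1 (10 nM final) was preincubated with compound for 30 min at room temperature, then reacted with 1 mM GSH, 0.5 mM CHP, 0.5 mM NADPH and 100 nM glutathione reductase; NADPH fluorescence (340/450 nm) was read at 0 and 15 min.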

[2] = biological target: Phospholipid hydroperoxide glutathione peroxidase GPX4 (Homo sapiens) (UniProt P36969); assay: Primary qHTS Assay for Inhibitors of Recombinant Selenoprotein Glutathione Peroxidase 4 (GPX4) (AID 1845192); further: nearly all actives have a fitted effect of over 65% in size
Sequence of Phospholipid hydroperoxide glutathione peroxidase GPX4 (Homo sapiens) (P36969 whole entry, looked up): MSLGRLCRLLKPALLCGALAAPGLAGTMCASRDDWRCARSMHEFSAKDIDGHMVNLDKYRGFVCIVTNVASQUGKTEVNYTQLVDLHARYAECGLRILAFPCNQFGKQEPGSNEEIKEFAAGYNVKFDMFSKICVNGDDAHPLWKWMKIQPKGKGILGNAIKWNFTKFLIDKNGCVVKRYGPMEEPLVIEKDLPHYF
Summary of the method: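 GR-coupled readout: 100 nM GR, 1 mM GSH, 0.5 mM NADPH; NADPH fluorescence (ex 340/em 450 nm) read at t=0 and after 15 min RT. GPX4 200 nM, preincubated 30 min with compound; substrate 0.5 mM CHP.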

[3] = biological target: Luciferin 4-monooxygenase (Photinus pyralis) (UniProt P08659); assay: Primary firefly luciferase (FLuc) qHTS assay for identification of artifact compounds. (AID 1845220); further: nearly all actives have a fitted effect of over 60% in size
Summary of the method: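 In this counter-screen for luciferase artifacts, test compounds met substrate (10 uM each luciferin and ATP) before 10 nM enzyme started the reaction. Light output was measured 5 min later.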

[4] = Primary fluorescence-based thiol-reactive (MSTI) qHTS assay for identification of artifact compounds. (AID 1845221);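 further: series mostly up to about 54 µM; thiol-reactive compounds lower the probe fluorescence signal; nearly all actives have a fitted effect of over 65% in size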
Summary of the method: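 Compounds were incubated 1 h at room temperature in the dark with the MSTI probe (4 uM) in PBS pH 7.4, 2% DMSO. Signals were normalized between Acetyl-MSTI and MSTI.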

[5] = test system: Nanoluciferase (engineered Oplophorus gracilirostris luciferase); assay: Primary Nanoluciferase (NLuc) qHTS assay for identification of artifact compounds. (AID 1845222);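 further: NLuc secreted into diluted conditioned medium of S16 cells; series mostly up to about 54 µM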
Summary of the method: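 Using secreted nanoluciferase in S16 culture medium (0.22 um filtered, 1:55 dilution), compounds were preincubated 15 min at RT. Signal was generated with Nano-Glo reagent (1:100) over 5 min.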

[6] = Primary redox qHTS assay for identification of artifact compounds. (AID 1845223)
Summary of the method: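 Amplex Red (25 uM) and HRP (250 mU/mL) in HBSS, with compounds for 15 min, then 250 uM DTT for 30 min, room temperature, dark. Fluorescence 525/598 nm read; normalized to DMSO and 10 uM DA3003; Hill fit.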

Measured: Potency

C=CC1(C)CC(O)C(C(=C)C(=O)OC)C(O)C1C(=C)CO (stereo not drawn)
inactive: all assays above

Cc1cnn(-c2ccccc2)c1NC(=O)COCc1ccccc1
inactive: all assays above

CCN1C(C)(C)CC(Oc2ccc(C(=O)Nc3ccc(NC(=O)Nc4cc(C(C)(C)C)on4)cc3)nc2)CC1(C)C
inactive: all assays above

CN(C)C(=O)NC1(c2ccccc2)CCN(CCC[C@]2(c3ccc(Cl)c(Cl)c3)CCCN(C(=O)c3ccccc3)C2)CC1
inactive: all assays above

COc1cc(C(C)=O)c(OC)c2c1OC(C)(C)C=C2
inactive: all assays above

O=C(NCCCn1ccnc1)c1cc(-c2ccco2)on1
inactive: all assays above

CC(=O)OC[C@]12[C@H](OC(C)=O)[C@H](OC(=O)c3ccccc3)[C@@H]3[C@@H](OC(C)=O)[C@]1(OC3(C)C)[C@H](C)C[C@H](OC(C)=O)[C@@H]2OC(=O)c1ccccc1
inactive: all assays above

Cn1cc(-c2cnn3c(N)c(Br)c([C@@H]4CCCNC4)nc23)cn1
inactive: all assays above

CN(c1ccc(NC(=O)Nc2ccccc2)cc1)S(=O)(=O)c1cnn(-c2ccc(F)cc2)c1
inactive: all assays above

C=CC(=O)N1CCC(Oc2cc3c(Nc4ccc(Cl)c(Cl)c4F)ncnc3cc2OC)CC1
inactive: all assays above

OC(CC1c2ccccc2-c2cncn21)C1CCCCC1 (stereo not drawn)
inactive: all assays above

CCn1c(=O)c(-c2ccc(Cl)cc2Cl)cc2cnc(Nc3ccc(N4CCNCC4)c(F)c3)nc21
inactive: all assays above

O=C1COc2nccc(-c3ccccc3F)c2CN1Cc1cc(C(F)(F)F)cc(C(F)(F)F)c1
inactive: all assays above

C=C1C(=O)OC2/C=C(\COC(C)=O)CC/C=C(\C=O)CC(OC(=O)C(C)CC)C12 (stereo not drawn)
inactive: all assays above

COC(=O)CC[C@@H](C)C1CCC2C3CCC4C[C@H](OC(C)=O)CCC4(C)C3C[C@H](O)C21C (stereo partly drawn)
inactive: all assays above

COc1ccc2c(c1O[C@H]1CCNC1)CCC2
inactive: all assays above

CC1OC(=O)C[C@@H]2C(C(=O)O)=CO[C@@H](O[C@H]3O[C@H](CO)[C@@H](O)[C@H](O)[C@H]3O)[C@H]12 (stereo partly drawn)
inactive: all assays above

C=C1CC[C@@H]2[C@](C)(CO)[C@H](O)CC[C@@]2(C)[C@@H]1C/C=C1/C(=O)OCC1OC(=O)/C(=C/CO)C(O)C[C@@H]1C(=C)CC[C@@H]2[C@](C)(CO)[C@H](O)CC[C@]21C (stereo partly drawn)
inactive: all assays above

CCOc1cccc(NC(=O)c2ccc(N3CCCC3)c(C(F)(F)F)c2)c1
inactive: all assays above

CC(C)(C)c1ccc2c(c1)CC[C@H]2NC(=O)Nc1cccc2[nH]ncc12
inactive: all assays above

CC(C)C(C)C(O)C1CC23CC(=O)C4(O)C(=C2CCC3C1C)C=CC1(O)CC(O)CCC14C (stereo not drawn)
inactive: all assays above

CCC(C)C(=O)Oc1cc(C)ccc1C1(COC(=O)C(C)C)CO1 (stereo not drawn)
inactive: all assays above

C=C(C(=O)O[C@H]1C/C(C)=C/CC/C(CO)=C/[C@H]2OC(=O)C(=C)[C@H]12)C(O)CO (stereo partly drawn)
inactive: all assays above
